# A number with no mark means an inactive call. Results filed as inconclusive are left out. A call without a number means that no potency is given here. Active and inactive are the calls of the source. Calls come from the whole dose curve; as a rule, active = well fitted curve in the direction sought with a large enough effect in the repeat runs; inconclusive = weak or mixed curves; inactive = no such curve, though single readings can be large; an effect the other way counts as inactive or inconclusive.
# Experiments:
# [1] = qHTS RealTime-Glo MT Cell Viability Assay in HepG2 cells - 24 hour (AID 1224867); note: nearly all actives have a fitted effect of over 50% in size
# Summary of the method: (§1)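 qHTS, HepG2, 600 cells/well, RealTime-Glo (NanoLuc + prosubstrate) added with cells; 5 h preincubation; DMSO compound addition; 37 C; luminescence at 0/8/16/24/32/40 h.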
# [2] = qHTS RealTime-Glo MT Cell Viability Assay in HEK293 cells - 32 hour (AID 1224868); note: top concentration of the series differs between compounds; nearly all actives have a fitted effect of over 50% in size
# Summary of the method: (§2)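 Assay medium contained NanoLuc luciferase plus cell-permeant prosubstrate, added with HEK293 cells at 600 cells/well. After 5 h at 37 C/5% CO2 compounds were added; plates stayed at 37 C for 40 h with serial luminescence reads.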
# [3] = A CellTox Green Cytotoxicity Assay to monitor cytotoxicity in HEK293 cells - 0 hour (AID 1224869); note: nearly all actives have a fitted effect of over 50% in size
# Summary of the method: (§3)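 Fluorescence intensity, read at 0, 8, 16, 24, 32 and 40 h of compound treatment, reflected dye binding to DNA of dead HEK293 cells; compounds (23 nL, DMSO) were added 5 h after plating cells with reagent.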
# [4] = qHTS RealTime-Glo MT Cell Viability Assay in HepG2 cells - 40 hour (AID 1224870); note: nearly all actives have a fitted effect of over 50% in size
# Summary of the method: (§4)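 HepG2 cells mixed with RealTime-Glo MT reagents (NanoLuc plus cell-permeant prosubstrate) were seeded at 600 cells/well, incubated 5 h at 37 C/5% CO2, then pinned with compounds in DMSO; nonlytic luminescence tracked viability during 40 h treatment.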
# [5] = qHTS RealTime-Glo MT Cell Viability Assay in HEK293 cells - 16 hour (AID 1224872)
# Summary of the method: as §2
# [6] = qHTS RealTime-Glo MT Cell Viability Assay in HepG2 cells - 8 hour (AID 1224873); note: nearly all actives have a fitted effect of over 55% in size
# Summary of the method: as §4
# [7] = qHTS RealTime-Glo MT Cell Viability Assay in HEK293 cells - 40 hour (AID 1224874); conditions: RealTime-Glo luminescence; max response: stronger effect = lower value; note: nearly all actives have a fitted effect of over 50% in size
# Summary of the method: (§5)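 Viable HEK293 cells reduce a cell-permeant prosubstrate; the product diffuses out and is consumed by NanoLuc in the medium to give light. Compounds went in after a 5 h incubation and plates were read over the treatment course.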
# [8] = A CellTox Green Cytotoxicity Assay to monitor cytotoxicity in HepG2 cells - 16 hour (AID 1224876); note: nearly all actives have a fitted effect of over 45% in size; note: potency is the fitted concentration of half-maximal effect
# Summary of the method: (§6)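 Using 1536-well format, dye-containing HepG2 suspension was seeded, allowed 5 h at 37 C/5% CO2, dosed by pintool with compounds, positive and negative controls, and imaged for fluorescence across 40 h.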
# [9] = qHTS RealTime-Glo MT Cell Viability Assay in HepG2 cells - 32 hour (AID 1224877); note: nearly all actives have a fitted effect of over 55% in size
# Summary of the method: as §1
# [10] = A CellTox Green Cytotoxicity Assay to monitor cytotoxicity in HepG2 cells - 24 hour (AID 1224878); note: nearly all actives have a fitted effect of over 45% in size; note: potency is the fitted concentration of half-maximal effect
# Summary of the method: as §6
# [11] = A CellTox Green Cytotoxicity Assay to monitor cytotoxicity in HepG2 cells - 40 hour (AID 1224879); note: nearly all actives have a fitted effect of over 40% in size
# Summary of the method: as §6
# [12] = qHTS RealTime-Glo MT Cell Viability Assay in HEK293 cells - 0 hour (AID 1224880); note: top concentration of the series differs between compounds; nearly all actives have a fitted effect of over 45% in size
# Summary of the method: as §5
# [13] = A CellTox Green Cytotoxicity Assay to monitor cytotoxicity in HepG2 cells - 0 hour (AID 1224882); note: nearly all actives have a fitted effect of over 35% in size; note: potency is the fitted concentration of half-maximal effect
# Summary of the method: as §6
# [14] = A CellTox Green Cytotoxicity Assay to monitor cytotoxicity in HepG2 cells - 32 hour (AID 1224883); note: nearly all actives have a fitted effect of over 50% in size
# Summary of the method: as §6
# [15] = A CellTox Green Cytotoxicity Assay to monitor cytotoxicity in HEK293 cells - 8 hour (AID 1224884); note: nearly all actives have a fitted effect of over 35% in size
# Summary of the method: as §3
# [16] = qHTS RealTime-Glo MT Cell Viability Assay in HepG2 cells - 16 hour (AID 1224885); note: nearly all actives have a fitted effect of over 50% in size
# Summary of the method: as §1
# [17] = A CellTox Green Cytotoxicity Assay to monitor cytotoxicity in HEK293 cells - 40 hour (AID 1224871); note: nearly all actives have a fitted effect of over 45% in size
# Summary of the method: as §3
# [18] = A CellTox Green Cytotoxicity Assay to monitor cytotoxicity in HEK293 cells - 24 hour (AID 1224875)
# Summary of the method: as §3
# [19] = A CellTox Green Cytotoxicity Assay to monitor cytotoxicity in HEK293 cells - 32 hour (AID 1224881); note: nearly all actives have a fitted effect of over 40% in size
# Summary of the method: as §3
SMILES,outcome [1],Potency [2],Potency [3],outcome [4],Potency [5],outcome [6],max response [7] [%],Potency [8],outcome [9],Potency [10],Potency [11],outcome [12],Potency [13],Potency [14],Potency [15],outcome [16],Potency [17],Potency [18],Potency [19]
C=CCOc1cc(Cl)ccc1C(=O)NCCN(CC)CC,inactive,inactive,inactive,inactive,inactive,inactive,-13.3,inactive,inactive,inactive,inactive,inactive,inactive,inactive,inactive,inactive,–,–,–
O=S(=O)(O)CCO,inactive,inactive,inactive,inactive,inactive,inactive,-10.5,inactive,inactive,inactive,inactive,inactive,–,inactive,inactive,inactive,inactive,inactive,inactive
CNC(=O)NC,inactive,inactive,inactive,inactive,inactive,inactive,1.12,inactive,inactive,inactive,inactive,inactive,inactive,inactive,–,inactive,inactive,inactive,inactive
N#CCCOCCOCCC#N,inactive,inactive,inactive,inactive,inactive,inactive,9.79,inactive,inactive,inactive,inactive,inactive,inactive,inactive,inactive,inactive,inactive,–,inactive
NCCc1ccn[nH]1,inactive,inactive,inactive,inactive,inactive,inactive,6.3,inactive,inactive,inactive,inactive,inactive,–,inactive,inactive,inactive,inactive,inactive,inactive
SCCSCCS,inactive,inactive,inactive,inactive,inactive,inactive,-1.15,inactive,inactive,inactive,inactive,inactive,inactive,inactive,–,inactive,inactive,inactive,inactive
FC(F)(F)/C(=N\OCC1OCCO1)c1ccc(Cl)cc1,inactive,inactive,inactive,–,inactive,inactive,3.42,inactive,inactive,inactive,inactive,inactive,inactive,inactive,–,inactive,inactive,inactive,inactive
COc1ccc(/C=N/NC(=O)c2ccncc2)cc1OC,inactive,inactive,inactive,inactive,inactive,inactive,-6.3,inactive,inactive,inactive,inactive,inactive,inactive,inactive,–,inactive,inactive,inactive,inactive
C/C=C(\C)C(=O)OCC/C=C\CC,inactive,inactive,inactive,–,inactive,inactive,2.25,inactive,inactive,inactive,inactive,inactive,inactive,inactive,inactive,inactive,inactive,inactive,inactive
C[Si]1(C)N[Si](C)(C)N[Si](C)(C)N1,inactive,inactive,inactive,inactive,inactive,inactive,16.3,inactive,inactive,inactive,inactive,inactive,–,inactive,–,inactive,inactive,inactive,inactive
CCCCC(CC)CNC(=O)CC(C)OC(=O)CCC(=O)O (stereo unspecified),inactive,inactive,inactive,inactive,inactive,inactive,3.69,23.9 µM (active),inactive,26.8 µM (active),–,inactive,26.8 µM (active),–,inactive,inactive,inactive,inactive,inactive
C[C@H](CCC(=O)O)[C@H]1CC[C@H]2[C@@H]3[C@H](O)C[C@@H]4C[C@H](O)CC[C@]4(C)[C@H]3C[C@H](O)[C@]12C,inactive,inactive,inactive,inactive,inactive,inactive,-1.02,inactive,inactive,inactive,inactive,inactive,–,inactive,inactive,inactive,inactive,inactive,inactive
CCC(O)C(C)(C)C (stereo unspecified),inactive,inactive,inactive,inactive,inactive,inactive,2.07,inactive,inactive,inactive,inactive,inactive,–,inactive,inactive,inactive,–,–,–

# From PubChem BioAssay (Tox21)
